HepG2 tox – counter-screen for TGF-b inhibitors: cytotoxicity in HepG2 cells; HepG2 CAGA-GFP viability, ATP luminescence, 18 h; Potency, µM (series often up to 46.1 µM), most hits filed as cytotoxic; 410,000 compounds, 0.76% hits; AID 588856
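HepG2 CAGA-GFP cells (1000/well, DMEM with 1% FBS) received compound, then TGF-beta at 500 pg/mL final, and were incubated 18 hours at 37 degrees C. Viability was read by CellTiter-Glo luminescence. Media-only wells were set as complete cell-killing and DMSO as no toxicity.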
ATXN2 expr inh – reduces ATXN2 reporter expression in HEK-293 cells; 360,000 compounds, 0.72% hits; HEK-293 ATXN2-luciferase reporter, luminescence, 24 h; AID 1745845; Potency, µM (highest dose often 57 µM), actives largely listed as inhibitors; further: nearly all actives have a fitted effect of over 55% in size
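ATXN2-luciferase reporter cells (luciferase flanked by upstream and downstream ATXN2 gene portions) were treated 24 h at 37 °C with compounds at up to 57 uM. SteadyGlo luminescence gave expression; GF-AFC fluorescence gave viability.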
TGFb inhibitor – TGF-b pathway inhibition. AID 588855. HepG2 CAGA-GFP TGF-b/SMAD3 reporter, GFP fluorescence, 18 h; TGF-beta stimulated, 500 pg/mL final. 410,000 compounds, 1.2% hits. Potency, µM (titrated, usually from 46.1 µM), most hits filed as inhibitors; further: nearly all actives have a fitted effect of over 65% in size
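Inhibition of TGF-beta-driven CAGA-GFP reporter expression in HEPG2 cells is measured by cellular GFP fluorescence after 18 h stimulation with 500 pg/mL recombinant TGF-beta in 1% FBS medium at 37 degrees C.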
uPA surface inh – blocks generation of uPA at the cell surface; cell surface uPA generation assay, qHTS; Potency, µM (highest dose often 38.3 µM), usual class: inhibitors; 330,000 compounds, 0.31% hits; AID 540303; active means well fitted inhibition curve with a large enough effect; inconclusive means small, poorly fitted or top-dose-only effect; inactive means no such curve, though single readings can be large or run the other way; tested in mouse RAW 264.7 cells; further: nearly all actives have a fitted effect of over 55% in size
ATXN viability – reduces viability in counter-screen for ATXN expression inhibitors; 400,000 compounds, 0.49% hits; AID 651635; Potency, µM (highest dose often 56.7 µM), most hits filed as cytotoxic; S2 cells (HEK-293 line with an ATXN2-luciferase reporter) viability, CellTiter-Fluor protease fluorescence, 24 h; further: nearly all actives have a fitted effect of over 40% in size
Giardia kill – Giardia lamblia killing; Giardia lamblia trophozoite viability; activity change, % at 7.66 µM, hits read low; 340,000 compounds, 0.15% hits; AID 540267; in the data active means activity change below about -80%; inconclusive means between about -30% and that limit;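 further: parasites exposed to compound for two days anaerobically before the ATP read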
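Each well holds 100 Giardia trophozoites and compound. After two days (48 hrs) at 37 deg C in anaerobic conditions, ATP is quantified by luminescence.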
Hits are given with their value; [ ] = another dose, or the depositor's remark. Most compounds without a hit are left out; they make up all but 2.6% or so of the library. Unless noted, the call rests on the fitted dose curve; in most records, active means well fitted curve in the direction sought with a large enough effect; inconclusive means small, poorly fitted or top-dose-only effect, or another doubt; inactive means no such curve, though single readings can be large; an effect the other way counts as inactive or inconclusive.

For COc1cccc(/C=N/NC(=O)c2cc(-c3ccccn3)nc3ccccc23)c1O the results were HepG2 tox inactive, ATXN2 expr inh 5µM, TGFb inhibitor inactive, uPA surface inh inactive, ATXN viability inconclusive and Giardia kill inactive.
Screening CS(=O)(=O)c1ccc(-c2sc3ccccc3c2C#CCCO)cc1 returned HepG2 tox inactive, ATXN2 expr inh inconclusive, TGFb inhibitor 11µM, uPA surface inh inactive, ATXN viability inconclusive and Giardia kill inactive.
For COc1ccccc1C1c2ccc3ccccc3c2Oc2ncn(CCCO)c(=N)c21 (stereo not given) the results were HepG2 tox inactive, ATXN2 expr inh inactive, TGFb inhibitor inactive, uPA surface inh inactive, ATXN viability 20µM and Giardia kill inactive.
`COc1ccc(CNc2nn3c(-c4cccc(C(=O)N(C)C)c4)cnc3s2)cc1` gave HepG2 tox inactive, ATXN2 expr inh inactive, TGFb inhibitor inconclusive and ATXN viability inconclusive.
O=[N+]([O-])c1ccc(-n2nnnc2-c2ccccc2)c([N+](=O)[O-])c1 was read as HepG2 tox 16µM, ATXN2 expr inh inconclusive, TGFb inhibitor 10µM, uPA surface inh inactive, ATXN viability inconclusive and Giardia kill inactive.
Screening COc1ccc2sc(-c3ccc(SC)cc3)c(-c3ccc(O)cc3)c2c1 returned HepG2 tox 13µM, ATXN2 expr inh 22µM, TGFb inhibitor inconclusive, uPA surface inh inactive, ATXN viability inconclusive and Giardia kill inactive.
COc1ccc2c(c1)C(SCC(=O)NCCc1ccc(Cl)cc1)CC(C)(C)O2 (stereo not given) was read as HepG2 tox inactive, ATXN2 expr inh 28µM, TGFb inhibitor inconclusive, uPA surface inh inactive, ATXN viability inconclusive and Giardia kill inactive.
`Cc1ccc(S(=O)(=O)N2CCN(CC(O)COc3ccccc3)CC2)cc1` (stereo not given) gave HepG2 tox inactive, ATXN2 expr inh inactive, TGFb inhibitor inactive, uPA surface inh inactive, ATXN viability inactive and Giardia kill inactive.
CCCNC(=O)C1CCN(Cc2cc3ccccc3n2Cc2ccccc2)CC1 was read as HepG2 tox inactive, ATXN2 expr inh inconclusive, TGFb inhibitor inconclusive and ATXN viability inconclusive.
CC(=O)c1cccc(NC(=O)c2cccc3c(-c4cccc(C(N)=O)c4)coc23)c1 was read as HepG2 tox inactive, ATXN2 expr inh 32µM, TGFb inhibitor inactive and ATXN viability inconclusive.
`COCCCN=Cc1c(C)[nH]n(-c2ccc(Br)c(C)c2)c1=O` gave HepG2 tox inactive, ATXN2 expr inh inactive, TGFb inhibitor inconclusive, uPA surface inh inactive, ATXN viability inactive and Giardia kill inactive.
Screening COc1ccc(NC(=O)CNc2ccc(OC)c(S(=O)(=O)N3CCOCC3)c2)cc1 returned HepG2 tox inactive, TGFb inhibitor inactive and ATXN viability inactive.
Screening COc1ccc2cc(C(=O)/C=C/c3cc(OC)c(OC)c(OC)c3)ccc2c1 returned HepG2 tox inactive, ATXN2 expr inh inactive, TGFb inhibitor inactive, uPA surface inh inactive, ATXN viability inactive and Giardia kill inactive.
Cc1ccc(C)c(C(=O)CCC(=O)N2CCN(c3cccc(C(F)(F)F)c3)CC2)c1 was read as HepG2 tox inactive, ATXN2 expr inh inactive, TGFb inhibitor 11µM, uPA surface inh inactive, ATXN viability inactive and Giardia kill inactive.
`COc1ccc(N2CCN(C(=O)CCn3nc(C)c(S(=O)(=O)N4CCCC4)c3C)CC2)cc1` gave HepG2 tox inactive, ATXN2 expr inh inactive, TGFb inhibitor inactive and ATXN viability inactive.
`CCOC(=O)COc1cccc2c(=O)n(CC(=O)NCc3ccc(F)cc3)ccc12` gave HepG2 tox inactive, TGFb inhibitor inconclusive, uPA surface inh 0.0562µM, ATXN viability inconclusive and Giardia kill inactive.
Screening Cc1ccc(NS(=O)(=O)c2ccc(-c3cnc(C4CC4)o3)cc2)cc1N(C)C returned HepG2 tox inactive, ATXN2 expr inh inconclusive, TGFb inhibitor 10µM and ATXN viability inactive.
`Clc1cccc(CNc2ncnc3nc[nH]c23)c1` gave HepG2 tox inactive and TGFb inhibitor inactive.

From PubChem
